GLP-1R agonist: agonists of human GLP-1 receptor; hit rate 0.007% among 380,000; Potency, µM (series often up to 45.6 µM), inactives show top-dose activation, usual class: activators; AID 624172; P43220; HEK293 GLP-1R CRE-luciferase, luminescence, 4-6 h; cells express a hypersensitive GLP-1R form; further: % of control where 0% means no effect
TrxR1 substrate: is turned over as a substrate by rat TrxR1; hit rate 0.01% among 390,000; purified TrxR1 substrate turnover, NADPH consumption readout; Potency, µM (doses to about 114 µM), for inactives: at the highest dose activity change, negative = substrate turnover; O89049; further: on the % scale 0 is the no-effect control and ±100 the full control effect; nearly all actives have a fitted effect of over 50% in size
Target sequence (O89049 whole entry, looked up): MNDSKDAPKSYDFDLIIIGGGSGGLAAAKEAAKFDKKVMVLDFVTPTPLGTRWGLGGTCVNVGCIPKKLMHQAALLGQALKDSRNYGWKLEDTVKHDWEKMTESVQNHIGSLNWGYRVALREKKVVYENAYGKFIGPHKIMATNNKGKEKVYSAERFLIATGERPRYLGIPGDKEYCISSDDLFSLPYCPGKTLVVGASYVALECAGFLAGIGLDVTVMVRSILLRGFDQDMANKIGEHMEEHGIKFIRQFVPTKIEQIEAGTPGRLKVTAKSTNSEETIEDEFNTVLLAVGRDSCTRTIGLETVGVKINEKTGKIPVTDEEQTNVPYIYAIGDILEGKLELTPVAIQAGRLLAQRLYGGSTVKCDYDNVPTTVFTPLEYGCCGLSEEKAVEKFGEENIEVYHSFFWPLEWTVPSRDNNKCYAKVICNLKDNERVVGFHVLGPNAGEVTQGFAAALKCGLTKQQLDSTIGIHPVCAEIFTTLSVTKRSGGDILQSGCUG
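Rat TrxR1, dispensed at 90 nM, was prereduced with 400 uM NADPH (final) for 5 min at ~22 deg C, then incubated with compound 15 min before 400 uM selenite. A first-read NADPH fluorescence drop versus no-compound background flagged substrates.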
GLP1R cytotox: cytotoxicity counter-screen for GLP-1 receptor inverse agonists; HEK293 cAMP-luciferase reporter cells, luminescence, 24 h; Potency, µM (doses to about 38.3 µM), without a hit: top-dose activity change, negative = inhibition, most hits filed as inhibitors; hit rate 0.13% among 410,000; AID 624418;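 further: loss of luciferase light is scored as toxicity; on the % scale 0 is the no-effect control and ±100 the full control effect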
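Step one: seed cells (200 cells/uL, DMEM with 10% Nu serum, 1% pen-strep). Step two: 12-hour incubation at 37 deg C. Step three: pin 23 nL compound, incubate 24 hr. Step four: add luciferase reagent, read luminescence 12 min later.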
TrxR1 inh: inhibitors of rat thioredoxin reductase 1. O89049. Potency, µM (doses to about 114 µM), inactives show top-dose activity change, negative = inhibition, most hits filed as inhibitors. hit rate 1% among 390,000. recombinant rTrxR1, NADPH fluorescence consumption, selenite substrate; further: on the % scale 0 is the no-effect control and ±100 the full control effect; nearly all actives have a fitted effect of over 65% in size
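Rat TrxR1 (90 nM in the dispensed reagent) was pre-reduced with 400 uM NADPH for 5 min at room temperature, then incubated with compound for 15 min. After 400 uM selenite was added, NADPH fluorescence (Ex 340/Em 450 nm) was followed for 8 min.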
IDH1 R132H inh: human IDH1 R132H inhibition; O75874; IDH1-R132H enzyme, NADPH consumption, diaphorase/resazurin fluorescence; Potency, µM (titrated, usually from 76.6 µM), for the others: top-dose activity change, negative = inhibition, hits mostly inhibitors; hit rate 0.093% among 390,000; AID 602179; further: on the % scale 0 is the no-effect control and ±100 the full control effect; nearly all actives have a fitted effect of over 65% in size
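IDH1-R132H (0.5 ug/mL) preincubated 30 min with compound, then NADPH (0.016 mM) and alpha-KG (2 mM) added; 80 min at RT, pH 7.5. Remaining NADPH coupled via diaphorase/resazurin to fluorescence (540/590 nm); concentration-response curves normalized to no-enzyme control.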
GLP1R inv ag: inverse agonists of human GLP-1 receptor; HEK293 GLP-1R CRE-luciferase, luminescence, 24 h; GLP-1R form is constitutively active; Potency, µM (doses to about 38.3 µM), inactives show at the highest dose activity change, negative = inhibition, hits mostly inhibitors; hit rate 1.6% among 410,000; AID 624417; further: on the % scale 0 is the no-effect control and ±100 the full control effect; nearly all actives have a fitted effect of over 55% in size
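Using stably transfected HEK293 (constitutively active GLP-1R, cAMP-luciferase reporter), compounds were incubated 24 hr and luciferase measured by luminescence.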
The depositor's hits bear a star; ? = inconclusive; / = no result shown; [ ] = another dose, or the depositor's remark. Most compounds without a hit are left out; they make up all but 2.7% or so of the library. The call rests on the fitted dose curve; in most records, active means well fitted curve in the direction sought with a large enough effect; inconclusive means small, poorly fitted or top-dose-only effect, or another doubt; inactive means no such curve, though single readings can be large; an effect the other way counts as inactive or inconclusive. Potency means the concentration at half of the fitted maximal effect.

SMILES | GLP-1R agonist | TrxR1 substrate | GLP1R cytotox | TrxR1 inh | IDH1 R132H inh | GLP1R inv ag
CCCCCCCCN1C(=O)[C@H](CC(=O)NCc2cccs2)C[C@@]2(C(=O)OC)CC(C)(C)CC=C12 | / | / | -6% | / | / | 8.9µM*
O=C(NCc1ccc(F)cc1)c1ccc(NC(=O)N2CC3CCCN3c3ccccc32)cc1 (configuration not stated) | / | -6% | -16% | -3% | 28% | ?
CS(=O)(=O)N1CCCc2cc(C(=O)Nc3cccc(C(F)(F)F)c3)ccc21 | / | -5% | -13% | 28% | -1% | ?
CC(=O)NC(Cc1c(F)c(F)c(F)c(F)c1F)C(=O)NCC(N)C(=O)c1ccccc1 (configuration not stated) | / | -7% | / | -12% | / | /
CC1CCN(CC(=O)Nc2cccc(C(=O)Nc3cccc(C(F)(F)F)c3)c2)CC1 | 16% | -8% | ? | -7% | 12% | 3.2µM*
CN1CCc2c(sc3c2C(=O)NC(c2cn(Cc4ccccc4)c4ccccc24)N3)C1 (configuration not stated) | -3% | 25% | 163% | -29% | 1% | 4µM*
O=C(c1ccccc1)N1CCN(CCc2ccncc2)CC1 | / | -1% | 17% | ? | -6% | 2%
COc1ccc(CCNC(=O)CS(=O)Cc2nc(-c3ccccc3F)oc2C)cc1OC (configuration not stated) | 2% | 24% | -15% | 50µM* | 2% | 31%
Cc1ccc(C(=O)Nc2ccccc2C(=O)N2CC3(C)CC2CC(C)(C)C3)cc1 (configuration not stated) | 4% | -5% | 59% | -4% | 1% | 10µM*
O=S(=O)(c1ccc2nc(Nc3ccc(Br)cc3F)ccc2c1)N1CCCC1 | / | 4%[57.1 µM] | 5% | 15%[57.1 µM] | -3% | 7%
CC1CCN(Cc2c(C(=O)N/N=C/c3cc(Br)ccc3O)nnn2-c2nonc2N)CC1 | -1% | 4% | 124% | 20% | 4% | 4µM*
Cc1ccc(N2C(=O)CC(Nc3ccc(Cl)c(S(=O)(=O)N(C)C)c3)C2=O)c(C)c1 (configuration not stated) | -2% | 5% | -9% | 50µM* | 0% | 6%
C=C(C)COc1ccc(-c2n[nH]c(C)c2Oc2ccccc2OC)c(O)c1 | -17% | -5% | -8% | 9% | -2% | 7.9µM*
CN(CCOC(=O)c1cccc(Br)c1)C(C)(C)C | -4% | 18% | -2% | 10%[2.29 µM] | 5% | 9%
C=C(C1=CCN(S(=O)(=O)C(C)(C)C)[C@@H]1CCO)c1ccccc1 | -1% | 6% | 2% | ? | 21% | 7.9µM*
Cc1cc(C)c(N=C2SCC(=O)N2Cc2ccco2)c(C)c1 | 9% | 5%[57.1 µM] | 6% | 21%[57.1 µM] | -1% | ?
CC1CCC(C(=O)NC(C(=O)OCC(=O)c2ccc(Br)cc2)C(C)C)CC1 (configuration not stated) | -3% | 4% | -4% | 19% | 3% | -15%
Cc1ccc2c(c1)c1c(n2CC(O)CN2CCC(C)CC2)CCCC1 (configuration not stated) | -3% | 0% | ? | 0% | 0% | 5.6µM*
O=C(O)c1ccc(Nc2cc(Cl)c3nonc3c2[N+](=O)[O-])cc1 | 8% | -12% | ? | 0.63µM* | 2% | 3%
O=C1OCCN1C(=O)[C@H]1[C@H](c2ccc([N+](=O)[O-])cc2)C(c2ccc(F)cc2)=NN1c1ccccc1 | 0% | 3% | -11% | 0% | 8% | ?
CC(C)(C)n1ncc2c(=O)n(Cc3ccc(F)c(F)c3F)cnc21 | / | 9% | / | 27% | / | /
COc1ccc(C(=O)CCc2ccccc2)c(O)c1 | 21% | 0% | -1% | 22% | 2% | ?
COc1ccccc1N(C)C | / | -2% | / | 4% | / | /
Cc1cc(O)c(CN2CCN(c3ccc(F)cc3)CC2)c2oc(=O)cc(C)c12 | / | 739% | 4% | 79µM* | 13% | 2%
C=CCn1c(C)c(C(C)=O)c(N2CCN(C(c3ccccc3)c3ccccc3)CC2)nc1=S | 8% | 1%[57.1 µM] | ? | 0%[57.1 µM] | -1% | 7.1µM*
SMILES | GLP-1R agonist | TrxR1 substrate | GLP1R cytotox | TrxR1 inh | IDH1 R132H inh | GLP1R inv ag
Nc1nc(-c2ccco2)cs1 | -12% | 5% | -3% | -6% | 3% | 6%
Cc1c(C)c2c(c(C)c1OC(=O)CCC(=O)OCCO)CC[C@](C)(CCC[C@H](C)CCC[C@H](C)CCCC(C)C)O2 | 3% | / | / | / | / | /
Oc1ccccc1Nc1nc(NCc2ccco2)c2ccccc2n1 | -1% | 5% | -33% | 8% | 6% | ?
Cc1cc(NC(=S)NC(=O)C2CC2)ccc1Br | 0% | 2% | ? | 45µM* | 8% | ?
Oc1ccccc1CNc1cnc2ccccc2c1 | 8% | 40%[57.1 µM] | -31% | -9%[57.1 µM] | 4% | 0%
COC(=O)c1ccc(OCC(O)CNC2CCCC2)cc1 (configuration not stated) | 11% | -1% | -15% | 17% | -8% | ?
CC1CCC(NC(=O)C2COc3ccccc3O2)CC1 (configuration not stated) | 9% | 3% | 0% | -22% | 0% | -29%
CCOC(=O)c1cnc2ccccc2c1Nc1cccc(OC)c1 | / | -3%[57.1 µM] | -1% | 15%[57.1 µM] | 16% | ?
CN(Cc1ccccc1)S(=O)(=O)c1ccc(NC(=S)NC(=O)C2CCCCC2)cc1 | 3% | 4%[57.1 µM] | 5% | 17%[57.1 µM] | 5% | 2.5µM*
O=C(CNc1ccc(Br)cc1)Nc1cccc(S(=O)(=O)N2CCCC2)c1 | 0% | -6% | -19% | 4% | 2% | ?
